m-calpain inh – calpain II (pig) inhibition; purified calpain II, fluorogenic peptide substrate, 30 min; actives 0.37% (n = 220,000); inhibition, % at 16 µM;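 active means inhibition above about 50%, limit read from the data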
WT yeast gro inh – growth inhibition of WT yeast, mitochondrial fusion screen; actives 2.1% (n = 190,000); inhibition, % at 10 µM; mitochondrial fusion phenotypic screen, WT strain; in the data active means inhibition above about 58%; tested in S. cerevisiae
ROMK primary – modulators of human ROMK potassium channel. Tet-inducible ROMK, thallium flux fluorescence; actives lie on both sides. AID 1918. P48048. actives 2% (n = 130,000). B-score at 10 µM;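 active means signal ratio slope over the read window, or its plate-corrected B-score, at least 3 SD from the plate mean, either direction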;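 further: B-score of the F/F0 ratio slope over 7 to 12 s after thallium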
Target sequence (P48048 whole entry, looked up): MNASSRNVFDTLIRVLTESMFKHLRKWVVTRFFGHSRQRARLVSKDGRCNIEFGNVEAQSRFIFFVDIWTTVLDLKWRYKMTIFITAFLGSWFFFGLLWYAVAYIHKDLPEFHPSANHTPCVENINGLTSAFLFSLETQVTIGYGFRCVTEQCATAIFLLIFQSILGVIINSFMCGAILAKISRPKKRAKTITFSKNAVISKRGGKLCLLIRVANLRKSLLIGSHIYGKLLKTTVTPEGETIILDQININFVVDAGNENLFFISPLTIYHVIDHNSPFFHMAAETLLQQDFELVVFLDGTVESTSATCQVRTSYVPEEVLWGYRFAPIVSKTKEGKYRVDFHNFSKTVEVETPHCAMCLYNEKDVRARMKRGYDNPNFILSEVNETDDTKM
Lmaj promast – reduces viability of Leishmania major promastigotes; actives 9% (n = 200,000); inhibition, % at 10 µM; resazurin fluorescence viability; in the data active means inhibition above about 50%;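 further: promastigotes grown with compound for 44 hours at 28 °C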
KCC2 mod – KCC2 (human) Cl- transport modulation | Q9H2X9 | KCC2 cells, thallium flux FluoZin-2 fluorescence | B-score of Tl+ flux slope (higher = more flux/activation; lower = inhibition) at 10 µM | actives 2.2% (n = 190,000);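 active means thallium flux slope and its plate-corrected score both differing from the plate sample mean at a set confidence after two filtering rounds, in either direction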;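 further: slope of fluorescence scaled to starting intensity during 10 to 20 s after thallium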
Numbers without * were called inactive; i = inactive; nt = no result given. This is a sample that favours compounds with a hit; in the whole collection about 12% have one here.

SMILES	m-calpain inh	WT yeast gro inh	ROMK primary	Lmaj promast	KCC2 mod
CN=C1CC(SC)=C1c1ccc(C)cc1	-15	2	-2.9*	4	0.22
CCOC(=O)C1CCCN(C(c2ccccn2)c2c(C)[nH]c3ccccc23)C1 (stereo not drawn)	-4	4	-1.4	18	0.29
Cc1ccc(C(=O)NCc2ccccc2)cc1Br	3	-4	-1	12	-1.2
CC(C)(C)Nc1nc(SCc2ccccc2)nc(N2CCOCC2)n1	-30	66*	nt	30	2.4
O=c1c2ccccc2nc(/C=C/c2cccc([N+](=O)[O-])c2)n1CCCO	nt	nt	nt	21	-0.25
CCOC(=O)C1CCCN(CCCc2ccccc2)C1 (stereo not drawn)	-6	-5	0.072	51*	nt
N=c1c(C(=O)NCc2ccco2)cc2c(=O)n3ccccc3nc2n1Cc1ccccc1	-210	6	-0.63	25	nt
O=C(NC(=S)Nc1nc2c(ccc3ccccc32)s1)c1cccs1	-11	20	0.025	38	17*
O=c1cc(O)c2ccccc2n1Cc1ccccc1Cl	-25	-2	-0.15	-7	-1.8
CN(c1ccccc1C(=O)Nc1ccc(S(=O)(=O)N2CCOCC2)cc1)S(=O)(=O)c1ccccc1	10	-6	0.6	91*	0.12
C/C(=C\C(=O)O)C12CC3CC(CC(C3)C1)C2	-7	9	-0.52	-2	nt
N=c1c(C(=O)NCc2ccco2)cc2c(=O)n3ccccc3nc2n1Cc1ccc(Cl)cc1	nt	74*	nt	41	-0.78
O=C(NCCc1cnn(-c2ccccc2)c1)c1cc(COc2c(F)cccc2F)on1	-22	-3	-0.43	-4	-0.81
COc1cc(C(=O)NCC(c2cccnc2)N2CCN(c3ccccc3)CC2)cc(OC)c1OC (stereo not drawn)	-1	12	nt	67*	-2.7
O=C(COC(=O)c1ccc([N+](=O)[O-])s1)NC(=O)NCc1ccccc1	0	10	-0.033	93*	-0.061
CS(=O)(=O)N1CCc2cc(NC(=O)c3ccc(Cl)cc3Cl)ccc21	50*	17	-0.033	-1	1.1
CC[C@H](C)[C@@H](C(=O)N1CCNCC1)n1cc([C@@H](N)CO)nn1	-14	1	nt	-4	0.57
Cc1ccc(C)c(N2CCN(C(=O)c3csc4ccccc34)CC2)c1	14	74*	nt	14	1.7
O=C(Nc1ncccn1)c1cc(-c2cccc(Br)c2)nc2ccccc12	-21	34	0.099	83*	-0.022
CC1=C/C(=N\NC(=S)NCCc2ccccc2)CC(C)(C)C1	37	70*	-2.4	9	0.93
Cc1ccc(C)c(Nc2ncccc2C(=O)NCc2cccs2)c1	21	64*	0.11	7	2
O=C1c2ccccc2C(=O)N1CC#CCN1CCN(C(c2ccccc2)c2ccccc2)CC1	-8	68*	nt	2	0.0071
COc1ccc(OC)c(/C=N/NC(=O)c2ccc3nc[nH]c3c2)c1	-195	nt	-0.00084	nt	-0.46
OC(CNCc1ccc(Cl)cc1)(c1ccccc1)c1ccc(F)cc1 (stereo not drawn)	49	71*	-1.3	17	0.74
Cc1ccc(S(=O)(=O)N2CCN(S(=O)(=O)c3ccccc3)C2c2ccc(N(C)C)cc2)cc1 (stereo not drawn)	-25	15	0.94	89*	-0.54
SMILES	m-calpain inh	WT yeast gro inh	ROMK primary	Lmaj promast	KCC2 mod
Cc1c(/N=C(\[O-])Nc2ccc(Br)cc2)sn[n+]1C	23	nt	nt	nt	0.01
O=c1nccc(Nc2ccccc2)[nH]1	-9	nt	nt	nt	0.088
Cn1c(CN2CCN(C(=O)c3ccc(F)cc3)CC2)nc2cc([N+](=O)[O-])ccc21	9	3	nt	64*	-0.68
C(=N\N(Cc1ccccc1)c1ccccc1)/c1ccco1	-3	17	0.27	-6	-0.0057
Cc1ccc(NC(=O)C2CCCN2S(=O)(=O)c2ccc3c(c2)n(C)c(=O)c(=O)n3C)c(C)c1 (stereo not drawn)	0	nt	-0.25	nt	-0.45
COc1ccc(-c2[nH]ncc2-c2ccc3c(c2)OCCO3)c(O)c1	12	9	nt	-1	0.057
CCc1sc(NC(=O)CCC(=O)O)nc1-c1cc2ccccc2oc1=O	6	-8	0.84	0	0.0024
Cc1ccc(-c2cc(C(=O)N3CCN(c4ncccn4)CC3)c3cc(Br)ccc3n2)o1	-285	-7	-0.34	43	1.1
O=C(c1ccccc1)c1cccn1CC(=O)N1CCc2ccccc2C1	38	14	0.49	12	-0.15
CCCNC(=O)c1ccc(CN2CCc3ccccc3C2)cc1	-10	1	-0.84	56*	-0.53
N#Cc1nc(-c2ccccc2)oc1NCCCn1ccnc1	i	1	-0.045	-3	-0.032
Cc1cc(C)cc(OCC(O)CN2CCN(Cc3ccc4c(c3)OCO4)CC2)c1 (stereo not drawn)	7	12	-1.4	90*	-0.56
CN1/C(=C\C(=O)Nc2ccc(Cl)cc2)C(C)(C)c2ccccc21	13	79*	nt	17	-0.53
Cc1ccc(CN2CCN(/N=C/c3ccc(Cl)c([N+](=O)[O-])c3)CC2)cc1	19	64*	-0.7	95*	-1
CCc1ccc(C(=O)N2CCC(c3nc4ccccc4s3)CC2)cc1	16	0	nt	87*	-0.31
Cc1nn(C)c(Cl)c1CN1CCCC(CO)(Cc2cccc(Cl)c2)C1 (stereo not drawn)	19	nt	-0.45	86*	-0.3
Cc1ccc(C)c(N2CCN(C(=O)Cc3cn(C)c4ccccc34)CC2)c1	3	63*	nt	6	-0.28
CCCCOc1ccc(C(=O)CCN2CCOCC2)cc1	32	25	-0.072	76*	0.012
Cc1cc(NC(=O)CSCCO)no1	-15	1	nt	-5	-0.77
COc1ccc(Nc2nc(N)nc(CN(C)C3CCCCC3)n2)cc1	2	-7	nt	-4	0.52
c1ccc(CN2CCOCC2)cc1	18	-21	0.56	-5	-0.11
Cc1cccc(N2CCN(C(=S)Nc3ccc4nc(N5CCN(C)CC5)cc(C)c4c3)CC2)c1C	-106	27	0.28	101*	0.99
Cc1ccc(CN2CCN(Cc3c(C)nn(-c4ccc(F)cc4)c3C)CC2CCO)o1 (stereo not drawn)	21	14	-0.46	0	0.16
Clc1ccc(-c2nnc(-c3ccccc3)c(N3CCSCC3)n2)cc1	20	65*	nt	16	nt
CS(=O)(=O)c1[nH]nc(-c2ccccc2Cl)c1C#N	0	nt	-0.058	nt	-0.022
SMILES	m-calpain inh	WT yeast gro inh	ROMK primary	Lmaj promast	KCC2 mod
COC(=O)c1ccc(OC(=O)CCN2c3ccccc3Sc3ccccc32)cc1	11	61*	nt	-6	-0.82
Cc1ccc(NC(=S)N(Cc2cccc(Br)c2)CC2CCC(C(=O)O)CC2)cc1Cl (stereo not drawn)	-62	64*	0.29	0	-2.9
Cc1ccc(CC2CC(=O)N(c3ccc(Cl)cn3)C2=O)cc1 (stereo not drawn)	-7	0	nt	-7	-1.3
O=C(COc1ccccc1)Nc1ccc2[nH]c(=O)[nH]c2c1	-30	-14	-0.34	90*	-0.17
Fc1ccc(N/N=C/c2ccc(N3CCOCC3)cc2)c(F)c1	-2	32	-0.34	-15	0.28
COc1ccc(NC(=S)NC(C)c2ccncc2)cc1OC (stereo not drawn)	9	9	nt	7	nt
Cc1cc(N2CCCCC2)nc(N)n1	11	15	nt	52*	0.00071
Cn1cc(C(=O)NCc2cccs2)c(=O)c2cc(S(=O)(=O)N3CCCC3)ccc21	-2	-7	-0.34	12	-1.1
CC(C)(C)c1csc(NC(=O)c2ccc3nccnc3c2)n1	-34	-7	nt	42	0.73
CCOC(=O)c1ccc(NC(=S)N2CCSC2c2ccc(Br)cc2)cc1 (stereo not drawn)	-13	51	0.56	87*	-0.77

Compound activity from PubChem BioAssay.
